Rows were chosen to be rich in hits. Some 2.5% of all compounds tested hit in one or more screens of this group.
Cruzain inh Det: blocks cruzain activity in presence of Triton detergent. Potency, µM, hits mostly inhibitors. purified cruzain, Z-FR-AMC fluorescence, 0.01% Triton. P25779. hit rate 0.43% among 200,000; note: nearly all actives have a fitted effect of over 40% in size
Target sequence (P25779 123-467 limits assumed): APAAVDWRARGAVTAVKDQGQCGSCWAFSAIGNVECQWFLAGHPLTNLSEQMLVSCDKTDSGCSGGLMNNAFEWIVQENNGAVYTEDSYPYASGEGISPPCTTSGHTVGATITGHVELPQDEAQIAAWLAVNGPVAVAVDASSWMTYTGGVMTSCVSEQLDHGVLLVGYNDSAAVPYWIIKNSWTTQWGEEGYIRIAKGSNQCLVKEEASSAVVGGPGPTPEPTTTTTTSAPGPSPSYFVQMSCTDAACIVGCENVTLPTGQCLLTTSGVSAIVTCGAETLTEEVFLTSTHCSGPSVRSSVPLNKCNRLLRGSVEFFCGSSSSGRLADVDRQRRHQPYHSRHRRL
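Detergent-containing run (0.01% Triton X-100) in acetate buffer pH 5.5 with 5 mM DTT: enzyme at 1.5 nM final, 15 min compound preincubation at room temperature, then 2 uM Z-FR-AMC substrate. Activity taken as 60 s fluorescence increase at 360/450 nm.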
Cruzain noTriton: cruzain (T. cruzi) inhibition without detergent; purified cruzain, Z-FR-AMC fluorescence, no detergent; Potency, µM, usual class: inhibitors; hit rate 2.3% among 200,000; note: nearly all actives have a fitted effect of over 40% in size
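Purified cruzain at 1.5 nM, pre-incubated 15 min with compound at room temperature in 100 mM sodium acetate pH 5.5, 5 mM DTT, 0.00005% Triton X-100. Reaction started with 2 uM Z-FR-AMC; AMC fluorescence increase over 60 s gives rate.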
Numbers stand for hits; n = inactive; u = inconclusive; ! = not confirmed by another sample. Calls come from the whole dose curve; as a rule, active = well fitted curve in the direction sought with a large enough effect; inconclusive = small, poorly fitted or top-dose-only effect, or another doubt; inactive = no such curve, though single readings can be large; an effect the other way counts as inactive or inconclusive.

SMILES | Cruzain inh Det | Cruzain noTriton
N#Cc1c(Oc2ccc3ccccc3c2)sc(C(=O)c2ccccc2)c1N | n | 25µM
Cc1cccc(C2(c3cccc(C)c3)OC(=O)c3ccccc32)c1 | n | n
Cc1cc(C)c(CN2C(=O)c3ccccc3S(=O)(=O)c3ccc(C(=O)OCC4CCCO4)cc32)c(C)c1 (stereo not drawn) | n | 13µM
N#CC(C#N)=NNc1ccc2cn[nH]c2c1 | n | u
CC(=O)Nc1ccc2nc(NC(=O)CS(=O)(=O)c3ccc(C)cc3)sc2c1 | n | n
COc1ccccc1-n1nc(-c2ccccc2)c2cnc3c(F)cc(F)cc3c21 | n | n
CCOc1ccc2nc(NC3=NC(c4ccc(OC)cc4)CC(=O)N3)nc(C)c2c1 (stereo not drawn) | 8.9µM | u
CCOc1ccc(C2=NNC(c3cccs3)=Nc3ccc(OC)cc32)cc1 | n | u
O=C1C2C3c4ccccc4C(c4ccccc43)C2C(=O)N1c1nc(-c2ccccc2)cs1 (stereo not drawn) | n | u
COc1ccccc1CCNC(=O)Cc1c(C)c2c(cc(C)c3c(C)coc32)oc1=O | n | n
Cc1ccc(CSc2sc(C(=O)c3ccccc3)c(N)c2C#N)cc1 | n | 20µM
C/C=C/COC(=O)c1[nH]c2c(c1C)C(=O)CC(c1ccc(N(C)C)cc1)C2 (stereo not drawn) | n | 32µM
O=C(C[n+]1ccc2ccccc2c1)Nc1cc(C(F)(F)F)ccc1Cl | n | n
O=C(Nc1ccc2nc(SCCOc3ccccc3)sc2c1)c1cccs1 | n | n
Clc1ccccc1-c1nc(Nc2ccccc2)nc2ccc(Br)cc12 | n | 25µM
COc1cccc(N2CCN(C(=O)c3c(C)oc4ncnc(N5CCCCC5)c34)CC2)c1 | n | n
Cc1ccc(-c2cc(C(F)(F)F)n3ncc(-c4ccc(Cl)cc4)c3n2)cc1 | n | n
CCCCN(CC)CCCNC(=O)CS(=O)(=O)Cc1nc(-c2ccc(C)cc2)oc1C | n | n
CCc1ccc2oc(-c3cc(NC(=O)c4cc(OC)c(OC)c(OC)c4)ccc3O)nc2c1 | n | n
C=CCCCCCCCCC(=O)O | n | n
COc1ccccc1NC(=O)c1cc2c(=O)n(Cc3cccs3)ccc2nc1C | n | u
Cc1nn(-c2ccccc2)c(Cl)c1C1C(C#N)=C(N)Oc2c1c(C)nn2-c1ccccc1 (stereo not drawn) | n | n
COc1cccc([C@@H]2Oc3ccc(OC)cc3C(=O)[C@H]2OC(=O)NS(=O)(=O)c2ccc(C)cc2)c1 | n | n
Cc1onc(-c2ccccc2Cl)c1C(=O)Nc1nc2c(s1)CCCC2 | n | 25µM
COc1cc(-c2ccc(N=Nc3ccc4c(S(=O)(=O)O)cc(S(=O)(=O)O)c(N)c4c3O)c(OC)c2)ccc1N=Nc1ccc2c(S(=O)(=O)O)cc(S(=O)(=O)O)c(N)c2c1O | 25µM! | u
SMILES | Cruzain inh Det | Cruzain noTriton
COc1ccc(OC)c(NC(=O)c2c(NCc3ccc(N(C)C)cc3)sc3c2CCCC3)c1 | n | n
COCC(=O)NCCc1nc2ccccc2[nH]1 | n | u
CCN(CC)S(=O)(=O)c1ccc(C(=O)NCCSc2c(-c3ccc(C)cc3)[nH]c3ccccc23)cc1 | n | 25µM
CCOc1ccc(NC(=O)c2cc(S(=O)(=O)N3CCC(C)CC3)cn2C)cc1 | n | n
Cc1cccc(C)c1NC(=O)COC(=O)c1c2c(nc3ccccc13)/C(=C\c1ccc3c(c1)OCO3)CCC2 | n | 7.9µM
CCOc1ccccc1NC(=O)Cn1c(=O)n(CC(=O)NCc2ccccc2Cl)c(=O)c2sccc21 | n | n
COc1ccc(C(CC(=O)O)NC(=O)C2CCCCC2)cc1 (stereo not drawn) | n | n
CSCC[C@H](NC(=O)CC(C)(C)C)c1nc2ccccc2[nH]1 | n | n
CN1CCN(S(=O)(=O)c2cccc(C(=O)Nc3sc4c(c3C(N)=O)CCCC4)c2)CC1 | u | 13µM
Cc1oc2c(cc(NS(=O)(=O)c3ccc(C(C)C)cc3)c3ccccc32)c1C(=O)O | u | n
CCc1ccc2oc(-c3cc(N=Cc4cccc(OC)c4O)ccc3O)nc2c1 | n | 15.8µM
COc1ccc(/C=C/c2ccncc2)c2ccccc12 | n | n
CCc1ccc2c(CN3CCc4ccccc43)cc(=O)oc2c1 | n | 32µM
Cc1ccc(N2CCN(S(=O)(=O)c3cc(C(=O)Nc4cc(Cl)cc(Cl)c4)ccc3F)CC2C)cc1 (stereo not drawn) | n | 2.5µM
CCOc1ccc(CN(CCc2ccc3c(c2)OCO3)Cc2cc(OC)cc(OC)c2)cc1 | n | n
COc1ccccc1N1CCN(C(=O)Cn2cnc3onc(-c4ccc(F)cc4)c3c2=O)CC1 | n | u
Cc1ccc2oc(C(=O)Nc3nc(-c4ccc(F)cc4)ns3)c(C)c2c1 | n | n
O=C(CCC1CCCC1)N1CCc2c([nH]c3ccccc23)C1c1ccc(F)cc1 (stereo not drawn) | n | u
O=C(C[n+]1ccc2ccccc2c1)c1ccc2ccc3ccccc3c2c1 | n | 3.2µM
Cc1ccc(S(=O)(=O)Nc2ccc3c(c2)c(C(=O)OC(C)C)c(C)n3S(=O)(=O)c2ccc(C)cc2)cc1 | n | 5µM
Cc1cc(C)c2nc(NC(=O)c3ccc(S(=O)(=O)N4CCCC4)cc3)sc2c1 | n | u
COC(=O)CC[C@@H](C)[C@H]1CC[C@H]2[C@@H]3CC[C@@H]4C[C@H](O)CC[C@]4(C)[C@H]3C[C@H](O)[C@]12C | n | u
O=C(c1cccs1)[C@@H]1[C@@H]2C(=O)N(Cc3ccc4c(c3)OCO4)C(=O)[C@@H]2C2c3ccccc3C=CN21 (stereo partly drawn) | n | 25µM
Cc1cccc(-c2noc(-c3cccnc3NCc3ccccc3Cl)n2)c1 | n | n
Cc1ccc(C)c2[nH]c(=O)c(CN(CCN3CCCC3)C(=O)Nc3cccc(Cl)c3)cc12 | n | 25µM
SMILES | Cruzain inh Det | Cruzain noTriton
CCOc1ccc(NC(=O)c2oc3ccccc3c2NC(=O)C(C)Oc2ccccc2)cc1 (stereo not drawn) | n | 31.6µM
COc1ccccc1NS(=O)(=O)c1cccc(C(=O)N/N=C/c2c(C)nn(-c3ccccc3)c2N2CCCC2)c1 | n | n
CN(C)c1cccc(C(=O)OC(C(=O)Nc2ccc(Cl)cc2C(F)(F)F)c2ccccc2)c1 (stereo not drawn) | n | u
O=C(CSc1ncnc2ccccc12)c1ccc2c(c1)OCCO2 | n | n
CCOCCOC(=O)c1[nH]c2c(c1C)C(=O)CC(c1ccc(N(C)C)cc1)C2 (stereo not drawn) | n | n
Cc1ccc(NS(=O)(=O)c2ccc3c(c2)C(=O)c2ccccc2C3=O)c(C)c1 | n | n
Cc1cc(Nc2cccc(F)c2)nc(NCc2ccccc2)n1 | n | n
CNC(=S)N1N=C(c2ccc(C)cc2)CC1c1ccc(Cl)cc1 (stereo not drawn) | n | n
Cc1ccc(NC(=O)c2nnn(CC(=O)Nc3ccccc3)c2N)cc1C | n | u
COc1ccc(C2c3[nH]c4ccc(OC)cc4c3CCN2C(=O)Nc2ccccc2)cc1 (stereo not drawn) | n | 25µM
CCOC(=O)CNC(=O)c1ccccc1 | n | n
CCOC(=O)c1ccccc1NC(=O)Cn1ccn2nc(-c3ccc(OCC)cc3)cc2c1=O | n | n
Cc1ccc2cc(CN(Cc3ccc4c(c3)OCO4)Cc3nnnn3Cc3ccco3)c(=O)[nH]c2c1C | n | 32µM
CCc1ccc(C(c2ccccc2)c2c[nH]c3ccc(C)cc23)s1 (stereo not drawn) | n | n
COc1ccc(CNC(=O)CSc2ncc(S(=O)(=O)c3ccc(Br)cc3)c(=O)[nH]2)cc1 | n | u
CCOc1ccc(NC(=O)c2cc(-c3ccc(C)c(F)c3)on2)c([N+](=O)[O-])c1 | n | n
CO[C@@H]1/C=C\O[C@@]2(C)Oc3c(C)c(O)c4c(c3C2=O)C(=N[C@H]2CC[C@H](O)O[C@@H]2C)C=C(NC(=O)/C(C)=C\C(=O)[C@@H]2C[C@@H]2[C@@H](O)[C@H](C)[C@@H](O)[C@H](C)[C@H](OC(C)=O)[C@@H]1C)C4=O | n | n
CCN1CCN(C(=O)c2ccc3c(c2)N(Cc2cc(C)ccc2C)C(=O)c2ccccc2S3(=O)=O)CC1 | n | n
Nc1nc(NCc2ccccc2)nc(Nc2cccc(F)c2)c1[N+](=O)[O-] | n | 31.6µM
CS(=O)(=O)N(CC(=O)Nc1ccc2c(c1)OCCO2)Cc1ccccc1 | n | n

Screens from PubChem.
